# “And” between values parts separate entries of the source, which are not always exact repeats. Equal values may be shown once. In all, about 350,000 compounds went through this assay and about 5,500 (1.6%) were called active.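 The calls were made as follows: active = significant combined selectivity score with lowered wild-type GFP, culture density cut under 30%, mutant RFP and density less affected; inactive = any of these conditions unmet.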 Shown is part of a subset that was picked to be rich in actives.
# Experiment: reduced GFP signal of wild-type E. coli, primary screen, bacterial rRNA inhibitor project, GFP/RFP fluorescence, OD600, single point (AID 720706)
# Conditions: E. coli WT GFP vs humanized-ribosome RFP mutants, 24 h; GFP signal change (wild-type ribosome): stronger effect = lower value, DMSO median 0, no signal -100; OD600 change: measured here: OD600 growth, DMSO median 0, no signal -100; RFP signal change: measured here: RFP humanized mutant strains, DMSO median 0, no signal -100, concentration not given here
Structure (SMILES),GFP signal change (wild-type ribosome),OD600 change,RFP signal change
C[C@@H]1CN([C@H](C)CO)C(=O)c2cc(C#CC3CC3)cnc2O[C@H]1CN(C)C(=O)CC1CC1,0.803% (inactive),4.53%,-4.43%
O=C(NCCS(=O)(=O)N1CCN(c2ccccc2F)CC1)c1ccc(Br)o1,-32% (active),-25.8%,-5.03%
Nc1ccccc1Sc1ccc(C(F)(F)F)cc1[N+](=O)[O-],-36.7% (active),-4.9%,-9.75%
O=C(C[C@@H]1CC[C@@H](NC(=O)C2CCOCC2)[C@H](CO)O1)Nc1ccc(-c2ccccc2)cc1,-6.86% (inactive),-2.81%,-1.67%
Cc1nn(C)cc1C(=O)Nc1ccccc1Br,1.8% (inactive),6.79%,-7.21%
CCOC(=O)c1sc(/N=C/C2=C(O)CC(C)(C)CC2=O)c(C(=O)OCC)c1C,-22.9% (active),-5.5%,-2.5%
NC(=O)c1ccc(NC(=O)COC(=O)c2c3c(nc4ccccc24)/C(=C\c2ccc4c(c2)OCO4)CCC3)cc1,55.8% (inactive),-19.8%,1.2%
Brc1ccccc1CN1CCC(Cc2ccccc2)CC1,-24.7% (active),-12%,-3.42%
c1ccc(COc2nsnc2N2CCOCC2)cc1,0.165% (inactive),-14.3%,-6.39%
Cc1cccc(NC(=O)c2ccc(S(=O)(=O)N(C)c3ccccc3)cc2)n1,-16.8% (active),-25%,1.23%
O=C(COC(=O)C1CCCO1)Nc1nc(-c2ccc(F)cc2)cs1 (configuration not stated),-5.81% (inactive),-14.9%,-1.04%
COc1ccc(NC(=O)N(C)C[C@@H]2Oc3ncc(-c4ccc(C#N)cc4)cc3C(=O)N([C@@H](C)CO)C[C@H]2C)cc1,-1.74% (inactive),-0.24%,-0.855%
O=C(C[C@H]1CC[C@@H]2[C@H](COC[C@H](O)CN2S(=O)(=O)c2ccccc2)O1)N1CCOCC1,6.11% (inactive),11.2%,-4.33%
O=C(NCc1ccc2c(c1)OCO2)c1sccc1Br,-28% (active),-4.74%,4.92%
CCC(O)C1CCN(Cc2cn(-c3ccc(OC)cc3)nc2-c2cccc(F)c2)CC1 (configuration not stated),-12.5% (inactive),-11%,3.52%
COc1cccc(C#Cc2ccc([C@@H]3[C@H]4CN(C(=O)Cc5ccccc5)CC(=O)N4[C@H]3CO)cc2)c1,-5.04% (inactive),-9.42%,27.5%
CCn1c(SCC(=O)Nc2cc(C)c(Cl)cc2OC)nnc1-c1ccco1,-38.4% (inactive),-53.5%,-9.88%
Cc1ccccc1-c1ccc([C@H]2[C@H](CO)N3C(=O)CN(C(=O)c4cccnc4)C[C@@H]23)cc1,-0.83% (inactive),-6.48%,5.21%
C[C@H]1CN([C@@H](C)CO)C(=O)CCCn2nncc2CO[C@@H]1CN(C)C(=O)Nc1ccc(N2CCN(C)CC2)cc1,22.4% (inactive) and -1.77% (inactive),13.6% and 7.97%,3.72% and -0.742%
C/C=C/c1ccc2c(c1)O[C@H](CN(C)C(=O)Cc1ccncc1)[C@@H](C)CN([C@@H](C)CO)S2(=O)=O,-0.815% (inactive),-5.29%,0.444%
COc1ccc2c3c(n(C)c2c1)[C@@H](CO)N(C(=O)c1cccnc1)CC31CCN(C(=O)c2cccnc2)CC1,2.76% (inactive),15.2%,-2.73%
CCOc1cc(NS(=O)(=O)c2ccc(OC)cc2)c(OCC)cc1NC(C)=O,12.2% (inactive),0.765%,1.03%

Structure (SMILES),GFP signal change (wild-type ribosome),OD600 change,RFP signal change
Cc1ccc(S(=O)(=O)N(C)C[C@@H]2Oc3ccc(NS(=O)(=O)c4cn(C)cn4)cc3C(=O)N([C@@H](C)CO)C[C@H]2C)cc1,0.239% (inactive),-1.14%,0.319%
CC(C)NC(=O)Nc1cccc2c1O[C@H](CN(C)Cc1ccccc1)[C@H](C)CN([C@H](C)CO)C2=O,3.96% (inactive),10.7%,-0.787%
O=C(NCC[C@H]1CC[C@@H](NC(=O)c2ccncc2)[C@@H](CO)O1)Nc1ccc(Cl)cc1,-17.2% (inactive),-25.9%,-0.789%
O=C([C@@H]1[C@@H](CO)[C@@H]2Cn3c(ccc(C4=CCCCC4)c3=O)[C@H]1N2Cc1nccs1)N1CCCCC1,-2.47% (inactive),3.59%,1.3%
CCOC(=O)C1=C(c2ccccc2)NC(=S)NC1c1ccc(Cl)cc1 (configuration not stated),-8.35% (inactive),-7.99%,-0.819%
O=C(CNC(=O)Cc1ccccc1)N=Nc1c(O)[nH]c2ccc(Br)cc12,-1.63% (inactive),10%,0.336%
CCNC(=O)[C@H]1[C@H](CO)[C@H]2Cn3c(cccc3=O)[C@@H]1N2Cc1cc(F)ccc1F,0.156% (inactive),3.74%,1%
C[C@@H]1CN([C@H](C)CO)C(=O)c2cc(NS(C)(=O)=O)ccc2O[C@H]1CN(C)C(=O)Nc1cccc2ccccc12,2.55% (inactive),10.8%,2.43%
Cc1noc(C)c1NC(=O)Nc1ccc2c(c1)C(=O)N([C@@H](C)CO)C[C@H](C)[C@H](CN(C)CC1CCCCC1)O2,2.74% (inactive),1.93%,-1.48%
C[C@@H]1CCCCO[C@@H](CN(C)C(=O)Nc2cccc3ccccc23)[C@H](C)CN([C@H](C)CO)C(=O)c2cc(NS(C)(=O)=O)ccc2O1,2.97% (inactive),-14.8%,-1.87%
CO[C@@H]1CN(C)C(=O)c2ccc(NC(=O)C3CC3)cc2OC[C@H](C)N(C(C)=O)C[C@H]1C,2.84% (inactive),2.36%,-2.71%
O=c1[nH]n2c(-c3ccccc3)nc(O)c2c2ccccc12,-31.6% (active),-7.74%,0.585%
COC(=O)c1cc(C)sc1NC(=O)CC1Nc2ccccc2NC1=O (configuration not stated),-18.4% (active),-7.76%,12.5%
O=C(/C=C/c1ccc(Cl)cc1)N1CCN(c2ccccc2[N+](=O)[O-])CC1,-31% (inactive),-42.6%,-26.6%
CCn1c(C)c(C)c2cc(C(=O)N3CCN(c4cccc(C)c4C)CC3)ccc21,13.4% (inactive),-10.1%,8.15%
CCCn1c(NC(=O)C23CC4CC(CC(O)(C4)C2)C3)nc2ccccc21,-30.1% (inactive),-35.7%,3.93%
C[C@@H](Nc1nc(-c2ccccc2)nc2c1oc1ccccc12)C(=O)O,-25.4% (active),-3.54%,7.03%
CC(C)NC(=O)Nc1ccc2c(c1)C(=O)N([C@@H](C)CO)C[C@H](C)[C@@H](CN(C)Cc1ccc(C(=O)O)cc1)OCCCC[C@H](C)O2,-0.801% (inactive),3.15%,-0.195%
CN1c2ccc(-c3ccc(C#N)cc3)cc2[C@@H]2[C@@H](CCN2C(=O)C2CCCCC2)[C@H]1CO,-6.99% (inactive),-10.9%,6.2%
Cc1onc(-c2ccccc2Cl)c1C(=O)OCC(=O)c1ccccc1,-21.5% (active),3.35%,-2.14%
COc1ccc(CCNc2cc(N3CCN(C(=O)c4ccccc4OC)CC3)ccc2[N+](=O)[O-])cc1OC,2.05% (inactive),-0.295%,6.64%
NNc1nc2c(Cl)cccc2s1,-27.1% (active),-15.6%,-0.505%
